Measurements published in PubChem BioAssay (NCI).
This is part of a sample that, as a whole, favours compounds with a hit. Of some 79,000 tested, about 15% had one in any assay. Unmarked numbers belong to inactive results. Calls of active or inactive are those of the source. Rule as the data show it: active = growth inhibition above about 70%; inactive = the rest.

Key:
[1] = NCI Yeast Anticancer Drug Screen. Data for the rad52 strain (AID 147);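 also: 0% = growth of vehicle-treated control cultures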; conditions: S. cerevisiae rad52 mutant growth inhibition, active compounds read high
Summary of the method: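 Read-out: growth inhibition versus vehicle-treated controls. Cells were a DNA repair-deficient yeast strain treated with compounds.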

[2] = NCI Yeast Anticancer Drug Screen. Data for the wt1 strain (AID 149);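 also: 0% = growth of vehicle-treated wt1 cultures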; conditions: S. cerevisiae wt1 strain (SPY 50644) growth inhibition, active compounds read high
Summary of the method: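 Readout: yeast growth inhibition, normalised to vehicle controls, in the wt1 strain exposed to test compounds.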

[3] = NCI Yeast Anticancer Drug Screen. Data for the rad50EPP+ strain (AID 151);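 also: 0% = growth of vehicle-treated control cultures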; conditions: S. cerevisiae rad50 mutant strain, active compounds read high
Summary of the method: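 Growth inhibition read against vehicle controls in rad50EPP+ yeast, a strain altered in DNA damage repair, after compound exposure.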

[4] = NCI Yeast Anticancer Drug Screen. Data for the mgt1 strain (AID 153); conditions: S. cerevisiae mgt1 mutant growth inhibition, active compounds read high
Summary of the method: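 mgt1 yeast grown with test compound; read-out is growth inhibition versus vehicle-treated cultures.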

[5] = NCI Yeast Anticancer Drug Screen. Data for the rad50 strain (AID 155);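 also: 0% = growth of vehicle-only cultures of the same strain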; conditions: S. cerevisiae rad50 strain growth inhibition, active compounds read high
Summary of the method: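 Compounds were tested on a yeast strain with an engineered DNA damage repair alteration; the reported value is growth inhibition normalised to vehicle treatment.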

[6] = NCI Yeast Anticancer Drug Screen. Data for the mec2-1 strain (AID 157); conditions: S. cerevisiae mec2-1 strain, active compounds read high
Summary of the method: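 Yeast mec2-1 mutant treated with compound. Readout: growth inhibition vs vehicle controls.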

[7] = NCI Yeast Anticancer Drug Screen. Data for the rad14 strain (AID 159);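 also: 0% = growth of vehicle-treated control cultures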; conditions: S. cerevisiae rad14 strain growth inhibition, active compounds read high
Summary of the method: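 Compound-treated yeast with a defined DNA-repair lesion; growth inhibition normalised to vehicle-treated cultures.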

[8] = NCI Yeast Anticancer Drug Screen. Data for the sgs1 mgt1 strain (AID 161);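 also: 0% = growth of cultures given vehicle only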; conditions: S. cerevisiae sgs1 mgt1 strain, active compounds read high
Summary of the method: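 Read-out: growth inhibition vs vehicle controls. Cells: mutant yeast strain deficient in DNA damage repair.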

[9] = NCI Yeast Anticancer Drug Screen. Data for the CLN2oe strain (AID 163);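 also: 0% = growth of vehicle-only control cultures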; conditions: S. cerevisiae CLN2oe strain, active compounds read high
Summary of the method: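 Read-out: yeast growth inhibition, expressed relative to vehicle-only controls. The strain bears an engineered cell-cycle alteration.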

[10] = NCI Yeast Anticancer Drug Screen. Data for the cln2 rad14 strain (AID 165);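 also: 0% = growth equal to vehicle treated cultures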; conditions: S. cerevisiae cln2 rad14 strain, active compounds read high
Summary of the method: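 cln2 rad14 yeast strain; compound exposure; growth inhibition read vs vehicle controls.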

[11] = NCI Yeast Anticancer Drug Screen. Data for the bub3 strain (AID 167); conditions: S. cerevisiae bub3 mutant strain, active compounds read high
Summary of the method: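 Growth of a checkpoint-deficient yeast mutant is measured after compound exposure. Values represent inhibition relative to vehicle.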

[12] = NCI Yeast Anticancer Drug Screen. Data for the wt2 strain (AID 169);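 also: 0% = growth of vehicle-treated yeast cultures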; conditions: S. cerevisiae wt2 strain growth inhibition, active compounds read high
Summary of the method: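 Read-out: growth inhibition versus vehicle-treated control cultures after compound exposure of the yeast strain.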

[13] = NCI Yeast Anticancer Drug Screen. Data for the mlh1 strain (AID 171);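 also: 0% = growth of vehicle-treated control cultures of the same strain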; conditions: S. cerevisiae mlh1 strain growth inhibition, active compounds read high
Summary of the method: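 Read-out: growth inhibition versus vehicle controls. Strain: engineered yeast with a defined DNA repair or cell cycle defect, compound-treated.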

[14] = NCI Yeast Anticancer Drug Screen. Data for the sgs1 strain (AID 173);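 also: 0% = growth of vehicle-only control cultures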; conditions: S. cerevisiae sgs1 mutant, active compounds read high
Summary of the method: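 Read-out: yeast growth inhibition relative to vehicle controls, following compound exposure of a strain with a defined DNA repair/cell cycle alteration.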

[15] = NCI Yeast Anticancer Drug Screen. Data for the mlh1 rad18 strain (AID 175); conditions: S. cerevisiae mlh1 rad18 strain growth inhibition, active compounds read high
Summary of the method: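 Yeast w/ defined DNA-repair lesions; compound exposure; growth vs vehicle controls → % inhibition.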

[16] = NCI Yeast Anticancer Drug Screen. Data for the rad18 strain (AID 177); conditions: S. cerevisiae rad18 mutant growth inhibition, active compounds read high
Summary of the method: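 Readout: growth inhibition vs vehicle controls. Cells: genetically altered yeast strain, DNA repair defect.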

[17] = at 5.0 µM (retest, dose inferred, filed as 0.5)
[18] = at 50.0 µM (retest, dose inferred, filed as 5.0)

## Cc1c(C(C)C)cc(OCCO)cc1C(C)C
[1]; at 1.2 µM
  growth inhibition: -3%
[1]; at 3.7 µM
  growth inhibition: -1%
[1]; at 11.0 µM
  growth inhibition: -4%
[1]; at 33.0 µM
  growth inhibition: 4%
[1]; at 100.0 µM
  growth inhibition: 77% (active)
[2]; at 1.2 µM
  growth inhibition: -2%
[2]; at 3.7 µM
  growth inhibition: -3%
[2]; at 11.0 µM
  growth inhibition: -3%
[2]; at 33.0 µM
  growth inhibition: -7%
[2]; at 100.0 µM
  growth inhibition: -7%
[3]; at 1.2 µM
  growth inhibition: -1%
[3]; at 3.7 µM
  growth inhibition: -2%
[3]; at 11.0 µM
  growth inhibition: 0%
[3]; at 33.0 µM
  growth inhibition: 6%
[3]; at 100.0 µM
  growth inhibition: 16%
[4]; at 1.2 µM
  growth inhibition: -4%
[4]; at 3.7 µM
  growth inhibition: -11%
[4]; at 11.0 µM
  growth inhibition: -9%
[4]; at 33.0 µM
  growth inhibition: -12%
[4]; at 100.0 µM
  growth inhibition: 7%
[5]; at 1.2 µM
  growth inhibition: -3%
[5]; at 3.7 µM
  growth inhibition: 2%
[5]; [17]
  growth inhibition: -8%
[5]; at 11.0 µM
  growth inhibition: 2%
[5]; at 33.0 µM
  growth inhibition: 5%
[5]; [18]
  growth inhibition: -20%
[5]; at 50.0 µM
  growth inhibition: 68.7%
[5]; at 100.0 µM
  growth inhibition: 73% (active)
[6]; at 1.2 µM
  growth inhibition: -4%
[6]; at 3.7 µM
  growth inhibition: -7%
[6]; [17]
  growth inhibition: -18%
[6]; at 11.0 µM
  growth inhibition: -8%
[6]; at 33.0 µM
  growth inhibition: -10%
[6]; [18]
  growth inhibition: -11%
[6]; at 50.0 µM
  growth inhibition: -29.8%
[6]; at 100.0 µM
  growth inhibition: 15%
[7]; at 1.2 µM
  growth inhibition: -3%
[7]; at 3.7 µM
  growth inhibition: -7%
[7]; at 11.0 µM
  growth inhibition: -2%
[7]; at 33.0 µM
  growth inhibition: -4%
[7]; at 100.0 µM
  growth inhibition: 36%
[8]; [17]
  growth inhibition: 0%
[8]; [18]
  growth inhibition: 10%
[8]; at 50.0 µM
  growth inhibition: 0.35%
[9]; at 1.2 µM
  growth inhibition: -3%
[9]; at 3.7 µM
  growth inhibition: -3%
[9]; at 11.0 µM
  growth inhibition: -4%
[9]; at 33.0 µM
  growth inhibition: 0%
[9]; at 100.0 µM
  growth inhibition: 73% (active)
[10]; [17]
  growth inhibition: 40%
[10]; [18]
  growth inhibition: 1%
[10]; at 50.0 µM
  growth inhibition: 86.2% (active)
[11]; at 1.2 µM
  growth inhibition: -3%
[11]; at 3.7 µM
  growth inhibition: -8%
[11]; [17]
  growth inhibition: -16%
[11]; at 11.0 µM
  growth inhibition: -4%
[11]; at 33.0 µM
  growth inhibition: -5%
[11]; [18]
  growth inhibition: -6%
[11]; at 50.0 µM
  growth inhibition: -16.6%
[11]; at 100.0 µM
  growth inhibition: 22%
[12]; at 1.2 µM
  growth inhibition: -4%
[12]; at 3.7 µM
  growth inhibition: -4%
[12]; at 11.0 µM
  growth inhibition: -6%
[12]; at 33.0 µM
  growth inhibition: -10%
[12]; at 100.0 µM
  growth inhibition: 33%
[13]; at 1.2 µM
  growth inhibition: -9%
[13]; at 3.7 µM
  growth inhibition: -4%
[13]; at 11.0 µM
  growth inhibition: -14%
[13]; at 33.0 µM
  growth inhibition: -11%
[13]; at 100.0 µM
  growth inhibition: 26%
[14]; at 1.2 µM
  growth inhibition: -1%
[14]; at 3.7 µM
  growth inhibition: -3%
[14]; at 11.0 µM
  growth inhibition: -1%
[14]; at 33.0 µM
  growth inhibition: -3%
[14]; at 100.0 µM
  growth inhibition: 45%
[15]; [17]
  growth inhibition: -3%
[15]; [18]
  growth inhibition: -18%
[15]; at 50.0 µM
  growth inhibition: 83% (active)
[16]; at 1.2 µM
  growth inhibition: -4%
[16]; at 3.7 µM
  growth inhibition: -7%
[16]; at 11.0 µM
  growth inhibition: -5%
[16]; at 33.0 µM
  growth inhibition: -8%
[16]; at 100.0 µM
  growth inhibition: 65%

## CCOC(=O)C#Cc1ccc([N+](=O)[O-])cc1
[1]; at 1.2 µM
  growth inhibition: 0%
[1]; at 3.7 µM
  growth inhibition: -1%
[1]; at 11.0 µM
  growth inhibition: -6%
[1]; at 33.0 µM
  growth inhibition: 3%
[1]; at 100.0 µM
  growth inhibition: 17%
[2]; at 1.2 µM
  growth inhibition: 2%
[2]; at 3.7 µM
  growth inhibition: 1%
[2]; at 11.0 µM
  growth inhibition: 3%
[2]; at 33.0 µM
  growth inhibition: 8%
[2]; at 100.0 µM
  growth inhibition: 25%
[3]; at 1.2 µM
  growth inhibition: 8%
[3]; at 3.7 µM
  growth inhibition: 4%
[3]; at 11.0 µM
  growth inhibition: 7%
[3]; at 33.0 µM
  growth inhibition: 23%
[3]; at 100.0 µM
  growth inhibition: 61%
[4]; at 1.2 µM
  growth inhibition: 1%
[4]; at 3.7 µM
  growth inhibition: -4%
[4]; at 11.0 µM
  growth inhibition: -6%
[4]; at 33.0 µM
  growth inhibition: 5%
[4]; at 100.0 µM
  growth inhibition: 12%
[5]; at 1.2 µM
  growth inhibition: 0%
[5]; at 3.7 µM
  growth inhibition: 4%
[5]; [17]
  growth inhibition: 15%
[5]; at 11.0 µM
  growth inhibition: 3%
[5]; at 33.0 µM
  growth inhibition: 18%
[5]; [18]
  growth inhibition: 50%
[5]; at 50.0 µM
  growth inhibition: 96% (active)
[5]; at 100.0 µM
  growth inhibition: 46%
[6]; at 1.2 µM
  growth inhibition: 4%
[6]; at 3.7 µM
  growth inhibition: -5%
[6]; [17]
  growth inhibition: 12%
[6]; at 11.0 µM
  growth inhibition: 7%
[6]; at 33.0 µM
  growth inhibition: -1%
[6]; [18]
  growth inhibition: 36%
[6]; at 50.0 µM
  growth inhibition: 95% (active)
[6]; at 100.0 µM
  growth inhibition: 6%
[7]; at 1.2 µM
  growth inhibition: 1%
[7]; at 3.7 µM
  growth inhibition: -4%
[7]; at 11.0 µM
  growth inhibition: 4%
[7]; at 33.0 µM
  growth inhibition: 4%
[7]; at 100.0 µM
  growth inhibition: 5%
[8]; [17]
  growth inhibition: 31%
[8]; [18]
  growth inhibition: 72% (active)
[8]; at 50.0 µM
  growth inhibition: 50.5%
[9]; at 1.2 µM
  growth inhibition: 1%
[9]; at 3.7 µM
  growth inhibition: -2%
[9]; at 11.0 µM
  growth inhibition: -3%
[9]; at 33.0 µM
  growth inhibition: 2%
[9]; at 100.0 µM
  growth inhibition: 10%
[10]; [17]
  growth inhibition: -43%
[10]; [18]
  growth inhibition: -7%
[10]; at 50.0 µM
  growth inhibition: 96.8% (active)
[11]; at 1.2 µM
  growth inhibition: -10%
[11]; at 3.7 µM
  growth inhibition: -24%
[11]; [17]
  growth inhibition: -10%
[11]; at 11.0 µM
  growth inhibition: -1%
[11]; at 33.0 µM
  growth inhibition: 1%
[11]; [18]
  growth inhibition: 28%
[11]; at 50.0 µM
  growth inhibition: 95.5% (active)
[11]; at 100.0 µM
  growth inhibition: -8%
[12]; at 1.2 µM
  growth inhibition: -1%
[12]; at 3.7 µM
  growth inhibition: 1%
[12]; at 11.0 µM
  growth inhibition: 4%
[12]; at 33.0 µM
  growth inhibition: 7%
[12]; at 100.0 µM
  growth inhibition: 11%
[13]; at 1.2 µM
  growth inhibition: -4%
[13]; at 3.7 µM
  growth inhibition: -3%
[13]; at 11.0 µM
  growth inhibition: -10%
[13]; at 33.0 µM
  growth inhibition: -21%
[13]; at 100.0 µM
  growth inhibition: -5%
[14]; at 1.2 µM
  growth inhibition: 1%
[14]; at 3.7 µM
  growth inhibition: 0%
[14]; at 11.0 µM
  growth inhibition: 5%
[14]; at 33.0 µM
  growth inhibition: 6%
[14]; at 100.0 µM
  growth inhibition: 15%
[15]; [17]
  growth inhibition: -20%
[15]; [18]
  growth inhibition: 63%
[15]; at 50.0 µM
  growth inhibition: 96.8% (active)
[16]; at 1.2 µM
  growth inhibition: -1%
[16]; at 3.7 µM
  growth inhibition: -2%
[16]; at 11.0 µM
  growth inhibition: 0%
[16]; at 33.0 µM
  growth inhibition: 15%
[16]; at 100.0 µM
  growth inhibition: 64%
